# Assay results: PubChem BioAssay AID560 (The Scripps Research Institute Molecular Screening Center, 2006)
# Screen size: about 65,000 compounds; about 980 (1.5%) were called active. What follows is part of a selection rich in actives, with near analogues and random picks from the rest. Values without a mark were called inactive.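 Rule for the calls: active = activation above the mean of all tested compounds plus 3 SD (cut at about 49% in these data); inactive = the rest.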
# Molecular target: Nuclear receptor ROR-alpha (Homo sapiens) (UniProt P35398)
# Experiment: RORA ligand-binding domain transcriptional activation – cell-based, luminescence, primary screen (AID 560);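 note: 0% = DMSO-treated RORA cells and 100% = added signal equal to DMSO minus mock-transfected cells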
# Conditions: CHO-K1 Gal4-RORA LBD luciferase reporter, at 10 µM, hits give high values, percent increase over mock-subtracted basal signal
# Chain of Nuclear receptor ROR-alpha (Homo sapiens) (P35398 whole entry, looked up, the tested form may be a part): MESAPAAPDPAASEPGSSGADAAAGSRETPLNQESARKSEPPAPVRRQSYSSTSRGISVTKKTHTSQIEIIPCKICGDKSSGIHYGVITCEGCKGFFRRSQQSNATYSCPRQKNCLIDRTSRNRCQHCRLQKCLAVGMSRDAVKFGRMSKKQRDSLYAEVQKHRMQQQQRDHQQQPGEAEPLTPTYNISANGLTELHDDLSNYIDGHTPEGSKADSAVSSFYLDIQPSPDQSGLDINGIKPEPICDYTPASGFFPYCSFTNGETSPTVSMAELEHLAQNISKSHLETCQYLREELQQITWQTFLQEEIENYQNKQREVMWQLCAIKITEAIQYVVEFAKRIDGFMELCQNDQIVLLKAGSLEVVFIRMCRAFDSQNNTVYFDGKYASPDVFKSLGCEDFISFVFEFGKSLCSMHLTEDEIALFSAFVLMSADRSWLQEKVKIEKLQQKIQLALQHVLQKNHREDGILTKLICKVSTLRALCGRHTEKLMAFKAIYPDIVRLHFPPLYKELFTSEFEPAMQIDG
row,SMILES,activation
1,O=C(CSc1nc2ccccc2[nH]1)c1cccs1,56.5% (active)
2,CC(Cc1cccs1)NC(=O)NC1CCCCC1 (stereo not drawn),31.7%
3,CCc1ccc(N2CC(C(=O)NC3=NCCS3)CC2=O)cc1 (stereo not drawn),-23.3%
4,Cn1c(SCC(=O)c2cccs2)nnc1-c1ccco1,20.4%
5,COC(=O)Cc1cc(=O)n(-c2nc3ccccc3s2)[nH]1,-10.3%
6,O=C(C1CCCO1)N1CCC(c2nc3ccccc3[nH]2)CC1 (stereo not drawn),-13.4%
7,O=C(NCCCNC(=O)NC1CCCCC1)NC1CCCCC1,-10.6%
8,O=C(CCn1c(=O)oc2ccccc21)Nc1ccon1,8.2%
9,Cc1ccc(NC(=O)CN2CCC3(O)CCCCC3C2c2ccc3c(c2)OCO3)c(C)c1 (stereo not drawn),11.9%
10,Cn1c(CNC(=O)C(C)(C)C)nc2ccccc21,13.9%
11,COc1ccccc1N1CCN(C(=O)c2cc(-c3ccc(Br)cc3)on2)CC1,-2.4%
12,CN(c1ccc(C(=O)NCCC2=CCCCC2)cc1)S(C)(=O)=O,63% (active)
13,Cn1c(=O)c(C(=O)Nc2ncccn2)c(O)c2ccccc21,61% (active)
14,Cn1c(SCc2c(F)cccc2Cl)nnc1-c1cnccn1,62.8% (active)
15,COc1cc(N=Cc2c(O)[nH]c3ccccc23)cc(OC)c1OC,-15.8%
16,CCn1cc(C(=O)NCC2CCCO2)c(=O)c2cc(S(=O)(=O)N3CCCCC3)ccc21 (stereo not drawn),-5.2%
17,CCCS(=O)(=O)N1CCN(C(=O)c2cccs2)CC1,-4.5%
18,Cn1nnc2cc(C(=O)NCCC3=CCCCC3)ccc21,18.1%
19,CCc1c(C)sc(NC(=O)OC)c1C(=O)N1CCOCC1,-6.7%
20,Cn1c(SCC(=O)OC2CCCCC2)nnc1-c1ccc(S(=O)(=O)N2CCCC2)cc1,-7.4%
21,O=C(CN1CCOCC1)N1CCCc2c1c(=O)oc1ccc(OCc3ccccc3)cc21,-15.9%
22,CCC(=O)Oc1cccc(C(=O)Nc2ccc(-c3nnc(-c4ccco4)o3)cc2)c1,112% (active)
23,COc1cccc(OCC(=O)Nc2ccccc2C(N)=O)c1,1.9%
24,O=S(=O)(NCc1ccccn1)c1ccc(Br)s1,-0.5%
25,CCOC(=O)c1c(NC(=O)c2ccc(Br)o2)sc2c1CCCC2,10.7%
26,C=C(C)CSc1nc(N)c2c3c(sc2n1)CCC3,56.2% (active)

row,SMILES,activation
1,COC(=O)c1cc(C(=O)OC)cc(N2C(=O)CC(N3CCN(c4ccccc4)CC3)C2=O)c1 (stereo not drawn),15.5%
2,CCOc1ccccc1NC(=O)Nc1cc(OC)ccc1OC,-19.1%
3,Cc1ccc2c(c1)N(C(=O)CCC(=O)N1CCc3ccccc3C1)CCO2,0.5%
4,COc1ccc(O)c(C(=O)c2cnc3onc(C(C)C)c3c2)c1,12.5%
5,Cn1c(COc2ccc(Cl)cc2)nc2ccccc2c1=O,7.3%
6,CCOc1cc(S(=O)(=O)NCc2ccc3c(c2)OCO3)ccc1F,-24.1%
7,c1ccc(-n2ncc3c(N4CCCC4)ncnc32)cc1,-23.2%
8,O=C(Cn1cc2c(n1)CCCCC2)NCCN1CCOCC1,-13.6%
9,O=C(Cc1nn[nH]n1)NCCC1=CCCCC1,-13.7%
10,COc1ccc(OC)c2c1sc(=NC(=O)CN1C(=O)CCC1=O)n2C,-2.8%
11,Nc1c(C(=O)NCc2ccccc2)nnn1Cc1cccc(Cl)c1,9.8%
12,O=C(c1ccco1)N(Cc1nc2ccccc2c(=O)[nH]1)C1CCCC1,-21.9%
13,OCCCN1c2ccccc2Nc2nnc(-c3ccccc3)cc21,56.8% (active)
14,COc1ccc(C(=O)Nc2nncs2)c(OC)c1,62.9% (active)
15,COC(=O)C(C)Sc1ccc2nnc(-c3cccc(F)c3)n2n1 (stereo not drawn),-8%
16,CC(C)(C)NC(=O)Cn1nnc(-c2ccccc2Cl)n1,65.9% (active)
17,CC(=O)OC(C(=O)NC1CCCCC1)c1ccccc1 (stereo not drawn),-15.4%
18,COCc1nnc(NC(=O)CS(=O)(=O)Cc2ccccc2)s1,-0.8%
19,COc1cc(C2C(C#N)=C(N)Oc3n[nH]c(-c4ccccn4)c32)cc(OC)c1OC (stereo not drawn),7.4%
20,O=C(c1cc(-c2cccs2)on1)N1CCCCC1,63.4% (active)
21,Cc1noc(C)c1C(=O)Nc1ccccn1,-8.4%
22,Cc1cc(Cl)c(S(=O)(=O)NCCC(=O)O)cc1OCC(N)=O,-22.1%
23,Cc1ccc(OCC(=O)Nc2ccc(-c3nnc(-c4ccco4)o3)cc2)cc1,20.8%
24,Oc1ccc(-c2csc(Nc3cccnc3)n2)cc1,5.9%
25,CC(=O)CSc1nnc(CSc2ncccn2)n1C1CCCCC1,-9.7%
26,Cc1ccsc1C(=O)OCC(=O)c1cc(C)n(CC2CCCO2)c1C (stereo not drawn),-85.1%

row,SMILES,activation
1,Cc1nnc(SCC(=O)Nn2cnnc2)s1,2.5%
2,Cc1c(NC(=O)c2coc(=O)c(Br)c2)c(=O)n(-c2ccccc2)n1C,-0.3%
3,O=C(NCc1cn2ccsc2n1)Nc1cccc(Cl)c1,45.8%
4,CCN1C(=O)c2cccc3c(N)ccc1c23,-26%
5,CC(=O)Nc1ccc(NS(=O)(=O)c2cc(C)sc2C)cc1,-3%
6,CCn1c(SCCC(C)C)nnc1-c1c[nH]c2ccccc12,8.7%
7,Cc1ccc(S(=O)(=O)C2(S(=O)(=O)c3ccc(C)cc3)CCCC2)cc1,36.3%
8,Cn1cccc1C(=O)Nc1nccs1,12.1%
9,COc1ccc(CC(=O)Nc2ccc(-c3nnc(-c4ccccc4)o3)cc2)cc1,8.7%
10,CN(C)c1ccc(CNC23CN4CN(CN(C4)C2)C3)cc1,-19.1%
11,N#Cc1nc(Cc2ccccc2)oc1NCCc1ccccc1,54.1% (active)
12,CC(=O)c1nc(N2C(=O)C3CC=C(C)CC3C2=O)sc1C (stereo not drawn),1.8%
13,O=C(CSc1nnc(-c2cnccn2)n1Cc1ccco1)c1ccc(Cl)c(Cl)c1,1.4%
14,O=C(Nc1ccccc1F)c1cc(S(=O)(=O)N2CCCCC2)cs1,0.6%
15,O=C(NC1=NCCS1)c1ccc(Cl)s1,80.1% (active)
16,CCn1cc(NC(=O)Nc2ccc(OC)c(OC)c2)c(C(N)=O)n1,4.9%
17,Oc1ccc(Cl)cc1/C=N/c1nc2ccccc2[nH]1,51.7% (active)
18,COc1cc(C(=O)Nc2nccs2)cc(OC)c1OC,-15.9%
19,O=C(Nc1nn(Cc2ccccc2F)cc1Br)c1cccs1,-5.3%
20,COc1cc(-c2nc(-c3ccncc3)no2)cc(OC)c1OC,5.3%
21,CC(NC(=O)COc1ccccc1)C(=O)NC1=NCCS1 (stereo not drawn),-14.4%
22,CCOC(=O)c1cnc(SCC(=O)NCc2ccco2)nc1N,-10.7%
23,Cc1cccc(NC(=O)c2ccc3ccccc3n2)n1,83% (active)
24,O=C(Nc1cccc(-c2nnc(-c3ccccc3)o2)c1)C1CCCO1 (stereo not drawn),61.1% (active)
25,Cc1ccccc1Nc1nc(N)nc(CN2CCN(c3ccccn3)CC2)n1,-2.8%
26,Cn1c(SCc2nc3ccccc3s2)nnc1-c1ccc2c(c1)OCO2,37.8%
